Screening results from PubChem.
The list is not random: actives were taken first. Their share in the collection is about 2.3%.
697 NFkB inh – inhibitors of PMA/ionomycin-induced NF-kB reporter, 697 cells, primary screen, B-cell NF-kB inhibitor project, cell-based, luminescence, uHTS. 697 B-cell NF-kB luciferase reporter, 16 h. inhibition, % at 4 µM. actives 0.33% (n = 330,000). AID 435022, 2010; in the data active = inhibition above about 35%
Jurkat NFkB inh – inhibitors of induced NF-kB luciferase reporter, primary screen, TCR NF-kB activation inhibitor project, cell-based, luminescence, uHTS; Jurkat, PMA/ionomycin-induced NF-kB luciferase reporter; actives 0.53% (n = 330,000); AID 435003, 2010; inhibition, % at 4 µM; in the data active = inhibition above about 50%
Gli-Sufu block – Gli-Sufu pathway antagonists, primary screen, luciferase luminescence, Sufu-KO-LIGHT cells, uHTS | Sufu-KO-LIGHT fibroblasts, Gli luciferase reporter luminescence | inhibition, % at 5 µM | actives 0.74% (n = 340,000);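 active = inhibition above about 55%, limit read from the data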;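 note: 0% = DMSO-treated cells and 100% = wells with medium but no cells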
aSyn UTR inh – MLPCN primary screen, SNCA 5' untranslated region; AID 1813, 2009; actives 0.82% (n = 300,000); inhibition, % (tested at 7.5 µM); alpha-synuclein 5'UTR reporter, inhibitor activity; in the data active = inhibition above about 60%;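 note: H4 neuroglioblastoma cells stably carrying SNCA 5'UTR luciferase fusion; 0% = DMSO wells and 100% = positive control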
Shn3 inh set2 – reduction of Shn3 3'UTR firefly luciferase signal, primary screen, Schnurri-3 inhibitor project, cell-based, Clone20 osteoblasts, set 2; Clone20 osteoblast Shn3 3'UTR firefly luciferase, 24 h; inhibition, % at 12.5 µM; actives 0.52% (n = 360,000);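 active = mean inhibition of at least 75% with every replicate also reaching 75%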;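 note: 0% = median of neutral control wells and 100% = pilot-screen positive control compound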
TAG inh – inhibitors of triacylglycerol accumulation, primary screen, cell-based, uHTS, fluorescence, H9c2 | H9c2 cells, Nile Red lipid (TAG) fluorescence; cells loaded with 200 µM oleic acid | inhibition, % at 12.5 µM | actives 0.66% (n = 230,000);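 active = pattern-corrected inhibition of lipid staining of at least 50% with the nuclear-stain viability signal not falling by more than 50%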;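 note: 0% = DMSO wells and 100% = triacsin C control wells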
Gli antag conf – Gli-SUFU pathway antagonists, confirmation, single concentration, luciferase luminescence, Sufu-KO-LIGHT cells | actives 40% (n = 2,500) | Gli luciferase reporter | shares compounds with Gli-Sufu block | inhibition, % at 5 µM;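 active = mean inhibition at 5 µM reaching about 45%, limit read from the data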;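 note: plate controls were DMSO-treated cells for no effect and wells lacking cells for full effect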
Gli cytotox – cytotoxicity in Sufu-KO-LIGHT cells, confirmation, cytotoxicity control for Gli-SUFU antagonist project, cell-based, ATP luminescence, single concentration; cytotoxicity, % at 5 µM; shares compounds with Gli-Sufu block; AID 651994, 2013; actives 32% (n = 2,500);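 active = mean cytotoxicity at 5 µM above about 25%, limit read from the data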;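 note: cells exposed to compound overnight for roughly 16 to 18 hours; plate controls were DMSO wells with cells for no effect and medium without cells for full effect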
Wnt3a cs – Wnt3a reporter signal inhibition, confirmation, counter-screen for Gli-SUFU antagonist project, Wnt-LIGHT cells, luminescence, single concentration. shares compounds with Gli-Sufu block. Wnt3a-driven luciferase reporter. inhibition, % at 6.25 µM. actives 20% (n = 2,500). AID 651995, 2013;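 active = mean inhibition above about 25%, limit read from the data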
* hit, by the source's call; . = no result shown.

SMILES	697 NFkB inh	Jurkat NFkB inh	Gli-Sufu block	aSyn UTR inh	Shn3 inh set2	TAG inh	Gli antag conf	Gli cytotox	Wnt3a cs
C/C(=N/NC(=O)c1nnn(-c2nonc2N)c1-c1ccccc1)c1ccc2c(c1)OCO2	7.5	-5.8	51.1	-6.3	12.4	.	24.3	1.6	4.2
CC1(C)CC(N2CCN(Cc3ccccc3)CC2)=CC(=[N+]2CCCCC2)C1	-15.5	47.4	79.2*	-13.1	81.9	-12.7	85.3*	33.9*	38.8*
CC(C)c1nc2n[nH]c(N)c2c2c1CCC2	12.5	19.3	2.1	22.9	-1.1	-13.2	.	.	.
COc1cccc(CN2CCN(Cc3cc(OC)c(OC)cc3OC)CC2)c1	-24.7	-12.3	6.7	12.3	-9.5	.	.	.	.
CCN1/C(=C/c2cc[n+](CCCS(=O)(=O)[O-])c3ccccc23)Sc2ccccc21	14.1	0.8	2.2	-2.9	4.7	.	.	.	.
O=C1C(Cc2cccc([N+](=O)[O-])c2)SC(=Nc2ccccc2)N1c1ccccc1 (stereo not drawn)	-10.5	-4.2	61.6*	13.8	15.1	.	18.5	23.9	-35.5
O=C(/C=C/[C@H]1O[C@@H](n2ccc(=O)[nH]c2=O)[C@H](O)[C@@H]1O)NCCc1cccs1	.	.	.	.	-13.1	.	.	.	.
COc1ccc(-n2nc3c(N4CCC(C(=O)NC5CCCCC5)CC4)nnc(C)c3c2C)cc1	6.4	19.3	90.8*	35.5	-4.2	.	23.9	16.8	-91.9
O=C(NC1CCN(S(=O)(=O)c2cccc([N+](=O)[O-])c2)CC1)C1CCCCC1	0.3	-8.5	-16.3	0.7	7.6	.	.	.	.
O=C(COC(=O)CCC(=O)c1ccc(Cl)cc1)NCCc1ccccc1	16.3	7.8	3.0	4.5	-15.5	-3.7	.	.	.
CC(C)=CCc1cc(-c2oc3cc(O)cc(O)c3c(=O)c2O)ccc1O	5.7	-5.7	-10.9	-42.7	-1.5	.	.	.	.
CCN(CC)S(=O)(=O)c1cccc(NC(=O)CCSc2ccc(Cl)cc2)c1	.	.	50.7	32.6	6.2	-16.5	9.9	27.8*	-33.0
OC[C@H]1O[C@@H](n2cnc3c(Nc4ccccc4)ncnc32)[C@H](O)[C@@H]1O	-15.4	-16.6	-9.6	-78.9	-27.0	3.2	.	.	.
O=C(NCC(c1ccco1)N1CCCC1)c1ccc(Cl)c(S(=O)(=O)N2CCc3ccccc32)c1 (stereo not drawn)	-15.6	47.5	66.7*	.	77.6	-11.0	59.5*	33.8*	27.6*
CCSc1nnc(Cn2c(=O)sc3ccccc32)n1-c1ccccc1C	5.8	-11.0	2.1	10.3	11.3	-13.5	.	.	.
CCN1CCc2c(sc(NC(=O)c3cc4ccccc4cc3OC)c2C(N)=O)C1	-110.7	1.6	69.1*	34.0	19.5	28.3	20.1	17.7	-47.6
O=[N+]([O-])c1cn(-c2nc(-c3ccco3)cc(C(F)(F)F)n2)cn1	11.0	-3.5	-0.4	6.6	2.6	1.2	.	.	.
CCc1cc(=O)oc2c3c(cc(OCC(=O)NCCC(=O)O)c12)OC(C)(C)CC3	15.3	0.4	22.5	16.6	-5.0	.	.	.	.
N#Cc1c(-c2ccccc2)cc(C2CC2)nc1N	-24.1	-21.4	50.3	29.1	-12.9	-19.5	21.6	23.6	-14.5
COc1ccc(C2=Nn3c(nnc3-c3ccccc3OC)SC2)cc1OCC1CC1	-75.3	-2.4	64.9*	.	15.8	25.5	59.5*	64.7*	-104.8
CC(C)(C)C(=O)Nc1ccc(-c2cnco2)cc1	-16.1	-12.0	-13.5	-51.5	-34.4	-10.9	.	.	.
